A short description of experiment [1]: qHTS assay for measurement of the activity of small molecule inhibitors on Zika virus induced Caspase-3 activity in human iPSC derived neural progenitor cells (hNPCs) (AID 1224857). Further: nearly all actives have a fitted effect of over 65% in size. The gist of the method:
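After overnight (16–20 h) culture at 350 cells/well, hNPCs get compound, then ZIKV 2 FFU/cell one hour later. Six hours on, Caspase-Glo 3/7 is added and luminescence measured.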
For orientation: qHTS replaces the single test concentration by a dilution series.

Experiment [2] is described as follows: qHTS assay for measurement of the activity of small molecule inhibitors on Zika virus induced Caspase-3 activity in human astrocytoma cells (AID 1224859). In short, it runs like this:
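Inhibition of Zika-induced caspase-3/7 activity: SNB-19 cells, 1 h compound pretreatment, ZIKV 2 FFU/cell for 6 h at 37 C, Caspase-Glo luminescence read-out.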

Unmarked numbers belong to inactive results. Results filed as inconclusive are left out. Entries that show only a call come without a potency. The source made the active and inactive calls. The call rests on the fitted dose curve; in most records, active means well fitted inhibition curve with a large enough effect; inconclusive means small, poorly fitted or top-dose-only effect; inactive means no such curve, though single readings can be large or run the other way. *1 amine or outer side, *2 acyl side, *3 side chain or, on linkers, in order; H or OH if unused. Where a SMILES comes first, the peptide text is derived from it. Bridges are numbered along the chain shown (N, C = ends). [ ]: non-standard residue; d: D form. The star is where a group is joined. ξ: configuration not given here. X10 = NC1=NCCC(C(N[*:1])C(=O)[*:2])N1; ΔAla(3-NHCONH2) = NC(=O)NC=C(N)C(=O)O; ξβ3hOrn = NCCCC(N)CC(=O)*; Dap = NC[CH](N)C(=O)O

As to `CCOc1ccccc1OCC1CNCCO1` (configuration not stated), the Potency result in experiment [1] is “inactive”. In addition, the outcome in experiment [2] was inactive.
Turning to `COc1cc2c(cc1OC)C(=O)CC2`, the Potency entry in experiment [1] was “inactive”. The compound was called inactive in experiment [2].
As to `CCCC(=O)OCOC(=O)C1=C(C)NC(C)=C(C(=O)OC)C1c1cccc(Cl)c1Cl` (configuration not stated), in experiment [1], the Potency entry is “inactive”. In addition, the result in experiment [2] was inactive.
On to `CC(NN)c1ccccc1` (configuration not stated), for which the Potency entry in experiment [1] was “inactive”. Moreover, the result in experiment [2] was inactive.
Consider `NCCCC(N)CC(=O)NCC1NC(=O)C(CO)NC(=O)C(N)CNC(=O)C(C2CCN=C(N)N2)NC(=O)C(=CNC(N)=O)NC1=O` (stereo not drawn) (H-[Dap]S[Dap](ξβ3hOrn)[ΔAla(3-NHCONH2)][X10]; lactam 1-C; configuration not given here), for which the activity change, negative = inhibition is 2.09% [at 0.568 µM] in experiment [1] and -8.34% [at 0.568 µM] in experiment [2].
Consider `C/C(=N\O)[C@@H](C)NCC(C)(C)CN[C@H](C)/C(C)=N/O`, for which, in experiment [1], the Potency entry is “inactive”. For the same compound, in experiment [2], the outcome was inactive.
Turning to `C#CC(C)(CC)OC(=O)c1ccccc1C(=O)O` (configuration not stated), the Potency entry in experiment [1] is “inactive”. For the same compound, the compound was called inactive in experiment [2].
For the compound `CC1CCCCN1CCCOC(=O)c1ccc(OC2CCCCC2)cc1` (configuration not stated), the Potency entry in experiment [1] was “inactive”. Also, the call in experiment [2] was inactive.
Take `Cc1ccc(CCn2c3c(c4cc(Cl)ccc42)CN(C)CC3)cn1`: in experiment [1], the Potency result is “inactive”. Moreover, the call in experiment [2] was inactive.
Turning to `CCCCN(CCCC)C(C(N)=O)c1ccc(OC)cc1` (configuration not stated), in experiment [1], the Potency entry was “inactive”. Further, the compound was called inactive in experiment [2].
`Cc1nc2n(c(=O)c1CCN1CCC(C(=O)c3ccc(F)cc3)CC1)CCS2`: the Potency entry in experiment [1] is “inactive”. In addition, in experiment [2], the compound was called inactive.
In the case of `COC(=O)c1ccc(NC(C)=O)cc1OC`, in experiment [1], the Potency result was “inactive”. For the same compound, the compound was called inactive in experiment [2].
With `O=c1[nH]c2ccccc2c(=O)n1CCCl`, the Potency result in experiment [1] is “inactive”. Moreover, in experiment [2], the compound was classed as inactive.
Take `CC(CC1c2ccccc2CCc2ccccc21)CN(C)C` (configuration not stated): in experiment [1], the Potency result was “inactive”. The compound was called inactive in experiment [2].
With `Nc1ccc(C(=O)N2CC3CC(CN(Cc4ccccc4)C3)C2)cc1`, the Potency entry in experiment [1] was “inactive”. For the same compound, in experiment [2], the compound was called inactive.
In the case of `CCN(CC)CCN`, the Potency result in experiment [1] was “inactive”. Also, the compound was classed as inactive in experiment [2].
Consider `CCCCOC(=O)CCCCCCCCC(=O)OCCCC`, for which the Potency result in experiment [1] was “inactive”. The compound was classed as inactive in experiment [2].
Turning to `CN1CC[C@H](c2c(O)cc(O)c3c(=O)cc(-c4ccccc4Cl)oc23)[C@H](O)C1`, the Potency entry in experiment [1] is “inactive”. Besides, in experiment [2], the outcome was inactive.
Take `CC(C)OP(=O)(CP(=O)(OC(C)C)OC(C)C)OC(C)C`: the Potency entry in experiment [1] is “inactive”. In experiment [2], the call was inactive.
Take `CCCCCCn1c(=O)c2c(ncn2C)n(C)c1=O`: in experiment [1], the Potency result was “inactive”. Also, the call in experiment [2] was inactive.
`Cc1ccc(C(=O)C(=O)O)cc1C`: the Potency entry in experiment [1] was “inactive”. Besides, the compound was called inactive in experiment [2].
For the compound `CCOC(=O)CN1CCCC1=O`, the Potency entry in experiment [1] is “inactive”. Moreover, in experiment [2], the compound was classed as inactive.
For `COc1cc2nc(Cl)nc(N)c2cc1OC`, the Potency entry in experiment [1] was “inactive”. Also, the outcome in experiment [2] was inactive.
For `O=c1[nH]c(=O)n([C@H]2O[C@H](CO)[C@@H](O)[C@@H]2O)cc1/C=C\Br`, the Potency result in experiment [1] is “inactive”. In addition, in experiment [2], the compound was called inactive.
As to `Nc1c(I)cc(I)c(C(=O)N(CCC(=O)O)c2ccccc2)c1I`, the Potency result in experiment [1] was “inactive”. The call in experiment [2] was inactive.
In the case of `CN1CCC(N(Cc2cccs2)c2ccccc2)CC1`, in experiment [1], the Potency entry is “inactive”. In addition, the outcome in experiment [2] was inactive.

The values are drawn from PubChem BioAssay (NCATS).
